Assay outcomes: PubChem BioAssay, National Center for Advancing Translational Sciences (NCATS)
Tau fil binding: tau filament binding; Potency, µM (doses to about 57.1 µM), for inactives: at the top dose activity change, negative = inhibition; 71,000 tested, 2% active; P10636; recombinant tau filaments, thioflavin S fluorescence, 15 h; filaments grown with octadecylsulfate alongside compound; AID 596;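 further: on the % scale 0 is the no-effect control and ±100 the full control effect; actives lower thioflavin S fluorescence by blocking filaments or displacing dye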
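His-tagged recombinant human tau (exons 2, 3 and 10 included), 1 uM, was induced to fibrillize by 30 uM sodium octadecylsulfate with compound present. After 15 h at 37 C, thioflavine S fluorescence (ex 450, em 510 nm) was read.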
Luciferase inh: firefly luciferase inhibition | P08659 | purified firefly luciferase, luminescence, 8 min | Potency, µM (highest dose often 57.1 µM), for the others: at the top dose activity change, negative = inhibition, actives largely listed as inhibitors | 72,000 tested, 2.2% active | AID 411; further: on the % scale 0 is the no-effect control and ±100 the full control effect; nearly all actives have a fitted effect of over 40% in size
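Firefly luciferase (PKLight detection mix) with 10 uM ATP in pH 7.2 imidazole buffer (KCl, MgCl2, Tween 20, BSA). Compounds tested across a concentration series (qHTS). Luminescence read after 8 min at ambient temperature.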
ERK AVP block: vasopressin-driven ERK pathway inhibition | Potency, µM (doses to about 57.5 µM), for the others: at the highest dose activity, negative = inhibition, hits mostly inhibitors | 72,000 tested, 0.99% active | HEK293-V1b, vasopressin-stimulated pERK AlphaScreen | AID 995; further: on the % scale 0 is the no-effect control and ±100 the full control effect; nearly all actives have a fitted effect of over 55% in size
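Overnight-seeded V1b-HEK293 cells in 1% FBS got compound, then vasopressin (25 nM final, 5 min, 37C), then lysis buffer. AlphaScreen detection of phospho-ERK; activity normalized to basal and full-stimulation controls.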
Bst PK mod: alters activity of Bacillus stearothermophilus pyruvate kinase. purified pyruvate kinase, luminescence ATP production; ribose 5-phosphate activator present at AC10. Potency, µM. 51,000 tested, 1.2% active. AID 361; in the data active means potency below about 11 µM; inconclusive means mostly about 12 µM to 25 µM;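 the screen sought inhibitors and activators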;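 further: scaled between full activation by ribose 5 phosphate and full inhibition by luteolin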
HEK293 cAMP cs: parental HEK293 cAMP activation (counter-screen); parental HEK293 CNG cAMP sensor, membrane potential fluorescence; Potency, µM (series often up to 57.1 µM), inactives show at the highest dose activation, most hits filed as activators; 73,000 tested, 2.5% active; AID 938; further: % of control where 0% means no effect; nearly all actives have a fitted effect of over 55% in size
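Parental HEK 293 cells stably expressing a cAMP-gated CNG channel were loaded with membrane potential dye containing 100 uM RO 20-1724 for 60 min. Compound added for 30 min; depolarization read as fluorescence intensity at 590 nm.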
TSHR agonist: activates the human thyroid stimulating hormone receptor. HEK293-CNG-TSHR cells (CNG channel as cAMP sensor), membrane potential dye, cAMP. Potency, µM (titrated, usually from 57.1 µM), for inactives: top-dose activation, most hits filed as activators. 73,000 tested, 0.48% active. AID 926; active means well fitted activation curve with a large enough effect in the main read-out, with a control signal flat, not every such curve was filed as active; inconclusive means small, poorly fitted or top-dose-only effect, or a change in a side signal; inactive means no such curve, though single readings can be large or run the other way; % of control where 0% means no effect;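 further: the control signal comes from parental cells without the receptor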
Target sequence (P16473 whole entry, looked up): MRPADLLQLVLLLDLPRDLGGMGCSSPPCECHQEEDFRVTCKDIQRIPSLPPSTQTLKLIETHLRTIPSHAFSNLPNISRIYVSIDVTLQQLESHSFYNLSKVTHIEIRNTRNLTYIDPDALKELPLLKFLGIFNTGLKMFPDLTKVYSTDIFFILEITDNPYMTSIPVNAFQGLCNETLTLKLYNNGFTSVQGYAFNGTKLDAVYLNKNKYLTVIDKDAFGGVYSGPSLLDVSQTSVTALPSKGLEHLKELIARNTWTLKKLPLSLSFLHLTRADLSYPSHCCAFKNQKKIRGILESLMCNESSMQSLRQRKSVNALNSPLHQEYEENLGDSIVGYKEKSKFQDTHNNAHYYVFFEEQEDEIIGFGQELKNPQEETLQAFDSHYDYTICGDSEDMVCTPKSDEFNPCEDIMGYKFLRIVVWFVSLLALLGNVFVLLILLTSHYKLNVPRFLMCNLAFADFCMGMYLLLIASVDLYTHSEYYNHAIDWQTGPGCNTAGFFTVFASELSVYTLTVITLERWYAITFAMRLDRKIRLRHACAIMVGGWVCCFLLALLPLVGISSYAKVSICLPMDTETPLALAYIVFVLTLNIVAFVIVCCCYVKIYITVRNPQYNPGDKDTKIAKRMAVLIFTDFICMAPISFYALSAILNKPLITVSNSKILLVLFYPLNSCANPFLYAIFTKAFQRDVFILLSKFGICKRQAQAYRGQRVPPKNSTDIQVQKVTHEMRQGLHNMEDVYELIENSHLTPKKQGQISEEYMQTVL
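cAMP rise detected as CNG-channel membrane depolarization by fluorescent dye (emission 590 nm), 30 min after compound, following 60 min dye loading containing 100 uM RO 20-1724 at room temperature. Cells: TSHR/CNG HEK 293, with parental CNG HEK 293 as control.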
* marks the source's active call; other numbers are inactive results; i = inactive; u = inconclusive; x = no result shown; [ ] = another dose, or the depositor's remark. Only some compounds are listed: those with a hit (about 7.2% of all), similar ones and a draw of the others. Unless noted, the call rests on the fitted dose curve; in most records, active means well fitted curve in the direction sought with a large enough effect; inconclusive means small, poorly fitted or top-dose-only effect, or another doubt; inactive means no such curve, though single readings can be large; an effect the other way counts as inactive or inconclusive. Potency means the concentration at half of the fitted maximal effect.

SMILES	Tau fil binding	Luciferase inh	ERK AVP block	Bst PK mod	HEK293 cAMP cs	TSHR agonist
COc1cc(C)cc2c(-c3c(O)cc(O)c4c3C[C@H](C)N[C@@H]4C)cc(-c3cc(-c4c(O)cc(O)c5c4C[C@H](C)N[C@@H]5C)c4cc(C)cc(OC)c4c3O)c(O)c12	3.98µM*	1.1%[11.4 µM]	-16.4%[11.5 µM]	x	-0.6%[11.4 µM]	3.7%[11.4 µM]
O=C(CN1C(=O)c2ccccc2C1=O)Nc1ccc(S(=O)(=O)NCC2CCCO2)cc1 (stereo not given)	-14.2%	2.1%	-22.6%	>57	7.0%	-21.6%
O=C(c1ccncc1)N1CCC2(CC1)CCN(c1ccccn1)CC2	7.9%	-2.6%[11.4 µM]	u	x	u	u
CSC1=C(C#N)C(c2cccc(Br)c2)CC(=O)N1 (stereo not given)	-2.4%	0.4%	20µM*	>11.4	7.6%	-1.7%
COCCNC(=O)c1ccc(-n2c(=O)c(=O)[nH]c3ccccc32)cc1	x	x	x	x	8.9%	-0.4%
CCCC[C@@H]1C[C@H]1C(NC(=O)c1ccccc1)c1ccc(C(F)(F)F)cc1 (stereo not given in full)	-5.0%	x	-6.0%	x	3.16µM*	u
N=C1C(c2nc(-c3ccc(Cl)cc3)cs2)=C(O)CN1CCCN1CCOCC1	127.6%	-10.3%	2.8%	4.46*	-23.4%	-6.6%
Nc1nc(SCc2ccc([N+](=O)[O-])cc2)c2ncn([C@@H]3O[C@@H](CO)[C@@H](O)[C@H]3O)c2n1	4.6%	-9.9%	8.6%	x	-18.1%	1.8%
CC1CCN(C(=O)c2cc(-c3ccccc3O)on2)CC1	10.4%	10µM*	6.4%	x	16.1%	-13.6%
CCOc1ccccc1N1CCN(S(=O)(=O)c2cccc3nsnc23)CC1	20µM*	2.2%	u	u	11.8%	19.1%
Oc1ccc(Cc2nccc3cc(O)c(O)cc23)cc1O	6.2%[11.4 µM]	-1.7%[11.4 µM]	-5.8%[11.5 µM]	x	2.7%[11.4 µM]	0.0%[11.4 µM]
COC(=O)c1cc2sccc2n1CC(=O)Nc1cccc(SC)c1	41.8%	-0.8%	-2.2%	>57	25.1µM*	u
O=c1oc2ccc(Br)cc2cc1-c1nc2ccccc2o1	-3.2%	-2.0%	-7.4%	>57	-46.4%	u
COc1ccc(-c2cnc(SCC(=O)Nc3ccc4c(c3)OCO4)n2Cc2ccco2)cc1	56.0%	-7.6%	-21.2%	>57	u	u
Cc1cccc(OCc2nc(C#N)c(N3CC(C)CC(C)C3)o2)c1 (stereo not given)	1.2%	-0.2%	-13.6%	x	6.31µM*	u
O=C(O)c1cccc(SSc2cccc(C(=O)O)c2)c1	4.9%[11.4 µM]	2.2%[11.4 µM]	4.5%[11.5 µM]	x	10.1%[11.4 µM]	-3.9%[11.4 µM]
COc1ccc(Nc2nc3ccccc3nc2C)cc1	20µM*	-9.2%	-15.3%	x	13.6%	-6.4%
Cc1ccc(-c2nc(-c3cccnc3)no2)cc1	18.0%	12.6µM*	-8.6%	u	7.5%	4.0%
COc1ccc(O[C@H]2C=C[C@@H](c3ccccc3)O[C@H]2COC(=O)CC/C(C)=N\OC[C@@H](O)[C@H]2O[C@H]3OC(C)(C)O[C@H]3[C@@H]2O)cc1	x	0.4%[11.4 µM]	5.3%[11.5 µM]	x	2.4%[11.4 µM]	-3.9%[11.4 µM]
CCn1c(SCC(=O)Nc2ccccc2-c2ccccc2)nnc1-c1ccoc1C	5.6%	3.0%	3.2%	>57	u	u
NC(=O)N[C@H]1NC(=O)NC1=O	-4.5%[25.6 µM]	-1.6%[25.5 µM]	-3.2%[25.7 µM]	x	12.6µM*	u
CCOC(=O)C1CCCN(Cc2ccc(OC)cc2OC)C1 (stereo not given)	11.9%	-0.5%	46.5%	x	31.6µM*	u
Cc1cc(C)c(S(=O)(=O)Nc2ccc(C(=O)O)c(O)c2)cc1C	x	x	x	x	-10.9%	8.9%
O=C1[C@@H]2C(c3ccccc3Cl)=NO[C@@H]2C(=O)N1Cc1ccccc1	-9.6%	-1.2%	12.2%	>57	2.1%	3.16µM*
Cc1ccc(SCc2c(C#N)c3ccccc3n2C)cc1	x	-0.7%[25.5 µM]	x	>25.6	x	x
SMILES	Tau fil binding	Luciferase inh	ERK AVP block	Bst PK mod	HEK293 cAMP cs	TSHR agonist
O=C(CSCc1cnn(-c2ccccc2)c1-n1cccc1)NCc1ccc2c(c1)OCO2	14.2%	0.7%	22.0%	>57	31.6µM*	u
OCCSCc1cc(Cl)cc(Cl)c1O	1.4%[11.4 µM]	1.3%[11.4 µM]	1.4%[11.5 µM]	x	-4.1%[11.4 µM]	13.0%[11.4 µM]
Clc1ccccc1-c1nnc2sc(-c3ccccn3)nn12	-10.8%	-1.9%	1.8%	>57	9.8%	6.0%
Cc1cc(C)c(C#N)c(SCC(=O)c2cccs2)n1	2.51µM*	-8.9%	22.2%	x	u	u
COc1ccc2nc(Nc3ccc4c(c3)OCO4)sc2c1	12.6µM*	-20.4%	-7.1%	>57	-3.8%	u
COc1cccc(NC(=O)Nc2cccs2)c1	-9.2%	15.8µM*	13.5%	i	-0.2%	-7.2%
CCN1CCN(/C=N/c2nc3c(s2)CCCC3)CC1	11.3%	12.6µM*	-9.3%	u	3.0%	2.3%
CCn1c(C(=O)N2CCCC(C(=O)NCCc3ccc(C)cc3)C2)cc2sccc21 (stereo not given)	-7.9%	0.6%	u	>57	u	u
Cc1ccc(SCC(=O)NCc2ccco2)cc1	-10.0%	1.6%	3.8%	>57	10.7%	11.4%
NS(=O)(=O)c1ccc(C(=O)O)cc1	-3.6%[11.4 µM]	1.5%[25.5 µM]	-13.4%[11.5 µM]	>11.4	23.2%[11.4 µM]	0.9%[11.4 µM]
COc1ccc(CNC(=O)c2ccc3nccnc3c2)cc1	-16.0%	2.6%	4.7%	x	9.7%	2.7%
CN1CCN(c2ccc(NC(=O)c3cccc(OCc4ccccc4)c3)cc2)CC1	7.94µM*	-18.8%	u	x	-20.2%	-18.8%
CN(C)S(=O)(=O)c1ccc2c(c1)/C(=C/c1cc3c([nH]1)CCCC3)C(=O)N2	-11.7%	25.1µM*	u	x	-18.9%	-22.0%
O=C(Nc1nc2c(ccc3ccccc32)s1)c1ccco1	16.5%	-27.3%	12.6µM*	x	14.5%	14.7%
Nc1ccc2oc(=O)c3ccccc3c2c1	-19.7%	-2.1%	10µM*	u	-15.3%	5.6%
S=C(c1ccc(-c2ccc(Cl)c(Cl)c2)o1)N1CCOCC1	10µM*	7.94µM*	u	x	17.1%	x
CN1CCN(c2ncnc3ccc(-c4ccoc4)cc23)CC1	6.0%	-1.1%[2.29 µM]	-26.4%	x	6.9%	10.6%
CCNc1ncc2nc(-c3ccccc3)c(=O)n(C)c2n1	7.8%	0.0%[11.4 µM]	-7.3%	x	4.9%	0.7%
COc1ccc(-c2c(=O)n(OCc3ccccn3)c3ccccc3[n+]2[O-])cc1OC	2.51µM*	-4.4%	u	x	-7.0%	3.3%
Cc1c(C(=O)Nc2ccncc2)oc2ccccc12	-2.4%	-10.4%	u	>57	141.2%	19.7%
COC(=O)[C@@]1(Cc2ccccc2)[C@H]2c3cc(C(=O)N4CCCC4)n(CCc4ccccn4)c3C[C@H]2CN1C(=O)c1ccccc1	5.5%	x	-4.3%	x	15.8µM*	u
CC(C)(C)NC[C@H](O)COc1cccc2c1CCC(=O)N2	6.7%[25.6 µM]	9.3%[25.5 µM]	-1.0%[25.7 µM]	x	-1.4%[25.6 µM]	-12.2%[25.6 µM]
O=C(Nc1ccc(N2CCN(c3ccc(O)cc3)CC2)cc1)Oc1ccccc1	2µM*	-1.4%	-24.0%	>57	-1.9%	-1.9%
